The values that follow come from PubChem BioAssay (Tox21).

Each structure is given as a SMILES string. Several values for one entry are separate records, joined by “and”; a condition that tells them apart may be missing. Equal values may be shown once. Records with an inconclusive call do not appear. Where a call stands in place of a potency, no number is given. Activity calls are given as the source filed them. Calls follow the shape of the dose curve; as a rule, active = well fitted cell-killing curve with a large enough effect in the repeat runs; inconclusive = weak or mixed curves, or effect the other way; inactive = flat fitted curve, though single readings scatter.
Potency is read from the fitted curve at half-maximal effect.

A short description of this test: cAMP Responsive Elements (CRE) small molecule agonists, cell-based qHTS assay: qHTS cell viability counter screen (AID 2060914). Also: nearly all actives have a fitted effect of over 50% in size. As to conditions: CRE-bla HEK293T viability, CellTiter-Glo luminescence, 5 h; series mostly up to 92.4 µM. From the text: National Center for Advancing Translational Sciences [NCATS]
Division of Preclinical Innovation [DPI]
U.S. Environmental Protection Agency [EPA]
National Institutes of Environmental Health Sciences [NIEHS]
National Toxicology Program [NTP]
U.S. Food and Drug Administration [FDA]
CREB (cyclic-AMP Responsive Element Binding Protein) is a cellular transcription factor. It binds to certain DNA sequences called cAMP Responsive Elements (CRE) and regulates the transcription of the genes. […] This cell line can be used to find agonists/antagonists of the cyclic AMP signaling pathway. The activation of the report gene under culture conditions can be detected by fluorescence intensity. This cell line has been used to screen the Tox21 10K compound library to identify agonists that induce oxidative stress. The cytotoxicity of the Tox21 compound library against the CRE-bla cell line was tested in parallel by measuring the cell viability using CellTiter-Glo assay (Promega, Madison, WI) in the same wells.
Tox21 Assay Protocol Summary:
CRE-bla Hek 293T cells were suspended in assay medium (DMEM containing 10% dialyzed FBS, 0.1 mM NEAA, 1 mM sodium pyruvate and 25 mM HEPES) and dispensed at 2,000 cells/5 uL /well into 1536-well black wall/clear bottom plates using a Multidrop Combi (ThermoFisher Scientific, Waltham, MA) dispenser. After the assay plates were incubated at 37 C/5% CO2 for 18 hrs, 23 nL of compounds dissolved in DMSO, positive controls or DMSO only was transferred to the assay plate by a pintool workstation (Kalypsys, San Diego, CA). After the plates were incubated at 37 C/5% CO2 for 3 hrs, 1 uL of LiveBLAzer B/G FRET substrate (Invitrogen, Carlsbad, CA) was added to each well using Bioraptr Flying Reagent Dispenser (FRD, Aurora Discovery, San Diego, CA). The plates were incubated at room temperature for 2 h, then fluorescence intensities were measured using an Envision plate reader (PerkinElmer, Shelton, CT) at Excitation 405nm, Emission 460nm and 530nm. The % activity was determined from the ratio of 460nm/530nm. For cell viability readout that measures cytotoxicity, 4 uL /well of CellTiter-Glo reagent was added into the assay plates using Bioraptr FRD. After 30 min incubation at room temperature, the luminescence intensity in the assay plates was measured using a ViewLux (PerkinElmer, Shelton, CT) plate reader.
(Quantitative high-throughput screening tests each substance at several concentrations.)
Regarding `CCc1c(Br)c(Br)c(Br)c(Br)c1Br`, the Potency result is “inactive”.
For `O=C(O)c1cccc(C(=O)O)c1C(=O)O`, the Potency entry was “inactive”.
The result for `CCCCC(CC)COC(=O)c1ccc(N(C)C)cc1` (stereo not given) reads “inactive”.
As for `CCCCOc1ccc(OCCCN2CCOCC2)cc1`, the entry is “inactive”; as for `CCCCCCOC(=O)C(C)C`, “inactive”.
On to `O=S(=O)(O)c1ccc2nc(-c3ccccc3)[nH]c2c1`, for which the Potency is 29.1 µM (active) and 21.1 µM (active).
Take `CCCCCCCCCCCC(=O)OC[C@@H](O)[C@H]1OC[C@H](OCCO)[C@H]1OCCO`: the Potency entry is “inactive”.
As for `O=S(=O)(O)CO`, the Potency result is “inactive”.
As for `COc1ccc2[nH]c(S(=O)Cc3ncc(C)c(OC)c3C)nc2n1` (stereo not given), the entry is “inactive”.
As for `NC(=O)CCCCC1CCSS1` (stereo not given), the entry is “inactive”; as for `COc1ccc(COC=O)cc1`, “inactive”.
The result for `CCOC(=O)c1ccccc1C(=C1C=C(Br)C(=O)C(Br)=C1)c1cc(Br)c(O)c(Br)c1` reads “inactive”.
Consider `O=C1OC2(c3ccccc31)c1ccc(O)c(Br)c1Oc1c2ccc(O)c1Br`, for which the Potency entry was “inactive”.
The result for `Nc1ccc(N)c(Cl)c1` reads “inactive”; that for `CN(C)Cc1ccccc1`, “inactive”; that for `CC1=C(/C=C/C(C)=C/C=C/C(C)=C\C(=O)O)C(C)(C)CCC1`, “inactive”.
The result for `COP(=O)(O)OP(=O)(O)OC` reads “inactive”; that for `ClCCOCCOCCCl`, “inactive”.
For the compound `CCCCCCC1(C)CCC(=O)O1` (stereo not given), the Potency entry was “inactive”.
As for `COCCOCCOC`, the entry is “inactive”.
As for `CCCC(=O)OCCc1ccccc1`, the entry is “inactive”; as for `CCCCCCCCn1sc(Cl)c(Cl)c1=O`, 43.3 µM (active); as for `CCCCC(CC)COC(=O)/C=C/c1ccc(OC)cc1` (stereo not given), “inactive”.
As for `CCO[Si](OCC)(OCC)c1ccccc1`, the entry is “inactive”; as for `CCCCCCCCCCO`, “inactive”.
For `C=CC(=O)OCCOC(=O)C=C`, the Potency result was “inactive”.
`CCCCOC(=O)COc1ccc(Cl)cc1Cl`: the Potency entry is “inactive”.
As for `CC(C)OC(=O)C(C(=O)OC(C)C)=C1SC=CS1`, the entry is “inactive”; as for `O=C1c2c(O)cccc2Cc2cccc(O)c21`, “inactive”; as for `CC(C)CCCC(C)CCCC(C)CCCCC(C)CCCC(C)CCCC(C)C` (stereo not given), “inactive”.
Consider `CC(=O)SC[C@@H](Cc1ccccc1)C(=O)NCC(=O)OCc1ccccc1`, for which the Potency entry was “inactive”.
The result for `CCOc1cccc(N)c1` reads “inactive”; that for `Brc1nc2ccccc2s1`, “inactive”; that for `OCc1ccccn1`, “inactive”.
Turning to `OCCc1ccccc1`, the Potency result was “inactive”.
In the case of `CC(C)(C)C(=O)NCCCC(=O)O`, the Potency entry is “inactive”.
With `O=[N+]([O-])c1cc(C2CCCCC2)c(O)c([N+](=O)[O-])c1`, the Potency result was “inactive”.
`ClC(c1ccccc1)(c1ccccc1)c1ccccc1`: the Potency result was “inactive”.
With `NC/C=C/C(=O)O`, the Potency entry was “inactive”.
On to `CCN1CN(CC)CN(CC)C1`, for which the Potency entry is “inactive”.
